According to ChEMBL document CHEMBL3988442, “University of Dundee, Small-Polar-MMV Screening Library” (2021):
For some of these results: Results with a measured potency or affinity are listed apart.

How the values were obtained:
Design in all cases: scale not given: direction of the effect not stated beside the values
[1] = molecular target: Protein translocase subunit SecA (Escherichia coli (strain K12)) (UniProt P10408); assay: Assay to Identify E. coli SecA ATPase Inhibitors; format: functional; conditions: 30 µM
[2] = molecular target: T1, Ubiquitin-activating enzyme e1, putative (Leishmania donovani (strain BPK282A1)) (UniProt E9BSI1); assay: Leishmania donovani Ubiquitin Activating Enzyme (LdE1); format: functional; conditions: 30 µM
T1 sequence (whole entry): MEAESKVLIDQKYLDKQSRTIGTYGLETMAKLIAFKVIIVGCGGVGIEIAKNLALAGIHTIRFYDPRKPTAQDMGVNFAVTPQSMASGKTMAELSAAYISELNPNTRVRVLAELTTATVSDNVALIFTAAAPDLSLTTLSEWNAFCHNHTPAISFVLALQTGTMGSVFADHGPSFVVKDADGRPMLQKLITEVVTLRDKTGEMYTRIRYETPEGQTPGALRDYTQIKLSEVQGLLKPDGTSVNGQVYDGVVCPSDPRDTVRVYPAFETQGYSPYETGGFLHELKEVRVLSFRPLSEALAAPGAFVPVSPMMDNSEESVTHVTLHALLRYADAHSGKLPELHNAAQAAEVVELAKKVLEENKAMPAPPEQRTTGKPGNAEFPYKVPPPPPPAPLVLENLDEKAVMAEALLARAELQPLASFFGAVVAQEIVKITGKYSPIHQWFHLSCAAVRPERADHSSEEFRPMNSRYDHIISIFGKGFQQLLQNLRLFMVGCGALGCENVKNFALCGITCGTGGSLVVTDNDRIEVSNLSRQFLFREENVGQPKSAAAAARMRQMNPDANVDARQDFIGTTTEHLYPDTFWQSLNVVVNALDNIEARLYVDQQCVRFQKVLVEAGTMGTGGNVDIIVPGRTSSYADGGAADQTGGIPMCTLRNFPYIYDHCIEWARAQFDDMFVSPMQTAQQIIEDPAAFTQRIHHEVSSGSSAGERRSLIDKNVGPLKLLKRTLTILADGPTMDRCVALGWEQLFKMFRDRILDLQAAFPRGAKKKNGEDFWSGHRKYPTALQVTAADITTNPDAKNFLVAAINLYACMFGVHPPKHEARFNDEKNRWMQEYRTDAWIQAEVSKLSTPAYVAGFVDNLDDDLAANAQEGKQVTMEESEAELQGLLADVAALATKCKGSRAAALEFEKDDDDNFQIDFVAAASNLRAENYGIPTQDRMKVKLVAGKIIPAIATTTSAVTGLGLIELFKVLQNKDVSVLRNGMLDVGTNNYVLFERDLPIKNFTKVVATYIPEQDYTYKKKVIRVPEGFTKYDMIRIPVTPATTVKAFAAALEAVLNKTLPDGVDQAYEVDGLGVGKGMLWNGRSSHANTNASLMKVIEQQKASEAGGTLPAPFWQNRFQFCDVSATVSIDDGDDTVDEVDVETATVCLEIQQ

[3] = molecular target: Sialic acid-binding Ig-like lectin 9 (Homo sapiens) (UniProt Q9Y336); assay: Hs-Siglec9 ALPHAscreen SOP 20170721; conditions: 10 µM
Trypanosoma cruzi = assay: Trypanosoma cruzi phosphomannomutase and mannose-1-phosphate guanylyltransferase assay; format: functional; conditions: 10 µM
[4] = molecular target: T2, Arginase-2, mitochondrial (Homo sapiens) (UniProt P78540); assay: in vitro enzyme assay to detect the production of urea directly proportional to the activity of Arginase II; format: functional; conditions: 33.3 µM; further: in the data most compounds retested in dose-response had high values
T2 sequence (whole entry): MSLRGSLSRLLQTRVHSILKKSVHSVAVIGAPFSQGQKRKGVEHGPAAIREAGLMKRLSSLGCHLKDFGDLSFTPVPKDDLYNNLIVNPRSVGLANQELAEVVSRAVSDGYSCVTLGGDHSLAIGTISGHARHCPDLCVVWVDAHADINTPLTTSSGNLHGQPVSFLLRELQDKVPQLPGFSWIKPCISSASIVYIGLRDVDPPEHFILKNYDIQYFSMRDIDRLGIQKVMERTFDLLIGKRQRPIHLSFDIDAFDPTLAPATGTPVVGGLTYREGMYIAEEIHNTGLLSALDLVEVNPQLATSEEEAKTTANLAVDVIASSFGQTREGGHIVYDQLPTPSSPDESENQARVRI

[5] = molecular target: T3, Proteasome subunit beta (Trypanosoma cruzi) (UniProt O96673); assay: Trypanosoma cruzi proteasome chymotrypsin-like activity (TcProtChymo) assay.; further: in the data most compounds retested in dose-response had high values; format: functional; conditions: 9.37 µM
T3 sequence (whole entry): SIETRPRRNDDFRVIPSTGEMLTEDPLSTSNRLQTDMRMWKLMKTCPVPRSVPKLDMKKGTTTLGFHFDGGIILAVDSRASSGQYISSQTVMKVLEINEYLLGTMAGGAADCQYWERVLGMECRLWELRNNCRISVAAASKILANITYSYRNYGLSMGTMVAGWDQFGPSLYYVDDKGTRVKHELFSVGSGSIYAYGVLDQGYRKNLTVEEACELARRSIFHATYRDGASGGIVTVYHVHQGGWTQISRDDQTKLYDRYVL

Homo sapiens = species on record: Homo sapiens; assay: To identify inhibition of the IFN signalling (Jak-Stat) pathway via expression of an eGFP reporter gene under the control of an IFN-stimulated response element (ISRE) containing MxA promoter.; format: functional; conditions: 30 µM
[6] = molecular target: T4, Tyrosyl-tRNA synthetase, putative (Trypanosoma cruzi (strain CL Brener)) (UniProt Q4DSP6); assay: Trypanosoma cruzi tyrosyl tRNA synthetase (TcYRS) _High Tyrosine SOP; format: functional; conditions: 30 µM; further: in the data most compounds retested in dose-response had high values
T4 sequence (whole entry): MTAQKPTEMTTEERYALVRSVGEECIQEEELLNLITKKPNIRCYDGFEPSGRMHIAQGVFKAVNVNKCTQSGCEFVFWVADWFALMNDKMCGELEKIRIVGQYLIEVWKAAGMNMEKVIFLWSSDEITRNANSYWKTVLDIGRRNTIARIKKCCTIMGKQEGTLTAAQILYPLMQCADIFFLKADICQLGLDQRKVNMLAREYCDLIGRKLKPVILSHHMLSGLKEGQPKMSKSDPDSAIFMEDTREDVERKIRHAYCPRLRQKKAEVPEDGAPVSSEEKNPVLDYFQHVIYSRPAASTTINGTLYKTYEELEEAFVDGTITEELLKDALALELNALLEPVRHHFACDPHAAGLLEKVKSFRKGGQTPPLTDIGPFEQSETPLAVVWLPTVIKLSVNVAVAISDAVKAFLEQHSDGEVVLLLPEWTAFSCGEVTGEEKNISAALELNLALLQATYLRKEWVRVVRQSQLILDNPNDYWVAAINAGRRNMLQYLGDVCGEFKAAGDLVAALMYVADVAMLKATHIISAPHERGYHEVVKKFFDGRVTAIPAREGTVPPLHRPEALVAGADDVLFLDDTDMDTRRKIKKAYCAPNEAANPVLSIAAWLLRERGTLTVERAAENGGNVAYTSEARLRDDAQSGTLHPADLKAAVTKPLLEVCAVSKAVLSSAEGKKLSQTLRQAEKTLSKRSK

[7] = molecular target: T4, Tyrosyl-tRNA synthetase, putative (Trypanosoma cruzi (strain CL Brener)); assay: Trypanosoma cruzi tyrosyl tRNA synthetase (TcYRS) SOP; format: functional; conditions: 30 µM
[8] = molecular target: Chromo domain-containing protein 1 (Saccharomyces cerevisiae (strain ATCC 204508 / S288c) (Baker's yeast)) (UniProt P32657); assay: ScCHD-1 Enzyme Inhibition Assay; format: functional; conditions: 30 µM; further: in the data most compounds retested in dose-response had high values
Sequence of Chromo domain-containing protein 1 (Saccharomyces cerevisiae (strain ATCC 204508 / S288c) (Baker's yeast)) (P32657 whole entry, the tested form may be a part): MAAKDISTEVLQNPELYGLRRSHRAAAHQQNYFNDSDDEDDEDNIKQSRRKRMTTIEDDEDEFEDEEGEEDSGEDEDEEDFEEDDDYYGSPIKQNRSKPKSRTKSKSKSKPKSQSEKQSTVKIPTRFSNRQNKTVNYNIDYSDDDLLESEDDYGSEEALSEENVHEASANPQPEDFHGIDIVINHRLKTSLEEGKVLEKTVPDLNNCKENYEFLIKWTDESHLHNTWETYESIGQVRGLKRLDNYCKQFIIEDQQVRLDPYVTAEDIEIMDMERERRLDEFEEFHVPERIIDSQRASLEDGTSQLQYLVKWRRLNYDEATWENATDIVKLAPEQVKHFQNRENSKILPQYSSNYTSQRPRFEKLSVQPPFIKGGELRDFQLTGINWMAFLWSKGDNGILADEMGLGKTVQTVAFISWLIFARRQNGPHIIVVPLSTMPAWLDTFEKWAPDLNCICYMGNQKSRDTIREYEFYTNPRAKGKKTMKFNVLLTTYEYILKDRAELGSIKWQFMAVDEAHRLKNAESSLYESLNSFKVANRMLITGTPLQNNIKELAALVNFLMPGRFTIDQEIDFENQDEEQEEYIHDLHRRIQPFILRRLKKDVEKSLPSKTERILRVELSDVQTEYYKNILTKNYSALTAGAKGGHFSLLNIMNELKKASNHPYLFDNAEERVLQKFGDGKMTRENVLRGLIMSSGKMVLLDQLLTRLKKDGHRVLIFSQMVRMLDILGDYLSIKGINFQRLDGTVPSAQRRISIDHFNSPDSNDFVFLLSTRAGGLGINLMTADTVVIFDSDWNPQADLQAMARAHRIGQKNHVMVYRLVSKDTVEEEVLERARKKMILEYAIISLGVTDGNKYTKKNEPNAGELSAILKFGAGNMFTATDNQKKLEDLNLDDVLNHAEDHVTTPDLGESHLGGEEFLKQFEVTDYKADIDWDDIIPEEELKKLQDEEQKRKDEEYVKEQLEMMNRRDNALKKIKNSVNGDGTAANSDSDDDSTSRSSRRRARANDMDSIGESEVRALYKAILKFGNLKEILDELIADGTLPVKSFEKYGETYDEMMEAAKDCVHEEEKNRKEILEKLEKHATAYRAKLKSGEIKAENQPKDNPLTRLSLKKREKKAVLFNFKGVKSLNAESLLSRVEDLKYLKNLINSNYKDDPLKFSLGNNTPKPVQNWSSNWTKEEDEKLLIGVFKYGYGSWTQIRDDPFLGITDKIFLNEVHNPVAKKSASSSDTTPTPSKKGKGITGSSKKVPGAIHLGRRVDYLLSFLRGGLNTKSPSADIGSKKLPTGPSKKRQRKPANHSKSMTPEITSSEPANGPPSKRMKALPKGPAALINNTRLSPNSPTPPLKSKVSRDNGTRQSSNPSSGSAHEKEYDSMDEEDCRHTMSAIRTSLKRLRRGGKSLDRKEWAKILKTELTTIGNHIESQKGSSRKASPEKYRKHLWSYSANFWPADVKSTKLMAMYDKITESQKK

Sequence of Sialic acid-binding Ig-like lectin 9 (Homo sapiens) (Q9Y336 whole entry): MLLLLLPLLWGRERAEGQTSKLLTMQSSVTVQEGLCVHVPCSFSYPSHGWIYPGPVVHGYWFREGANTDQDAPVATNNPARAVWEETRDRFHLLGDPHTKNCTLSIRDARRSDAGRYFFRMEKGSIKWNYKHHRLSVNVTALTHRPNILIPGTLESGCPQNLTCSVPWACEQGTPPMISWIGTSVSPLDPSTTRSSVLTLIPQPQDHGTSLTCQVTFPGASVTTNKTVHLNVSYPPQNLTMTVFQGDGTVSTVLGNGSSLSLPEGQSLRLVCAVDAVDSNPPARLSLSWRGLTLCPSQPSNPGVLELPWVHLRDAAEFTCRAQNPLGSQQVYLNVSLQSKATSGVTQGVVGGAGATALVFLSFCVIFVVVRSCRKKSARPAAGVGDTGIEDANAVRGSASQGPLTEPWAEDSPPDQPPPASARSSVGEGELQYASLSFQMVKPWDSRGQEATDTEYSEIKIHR
Sequence of Protein translocase subunit SecA (Escherichia coli (strain K12)) (P10408 whole entry): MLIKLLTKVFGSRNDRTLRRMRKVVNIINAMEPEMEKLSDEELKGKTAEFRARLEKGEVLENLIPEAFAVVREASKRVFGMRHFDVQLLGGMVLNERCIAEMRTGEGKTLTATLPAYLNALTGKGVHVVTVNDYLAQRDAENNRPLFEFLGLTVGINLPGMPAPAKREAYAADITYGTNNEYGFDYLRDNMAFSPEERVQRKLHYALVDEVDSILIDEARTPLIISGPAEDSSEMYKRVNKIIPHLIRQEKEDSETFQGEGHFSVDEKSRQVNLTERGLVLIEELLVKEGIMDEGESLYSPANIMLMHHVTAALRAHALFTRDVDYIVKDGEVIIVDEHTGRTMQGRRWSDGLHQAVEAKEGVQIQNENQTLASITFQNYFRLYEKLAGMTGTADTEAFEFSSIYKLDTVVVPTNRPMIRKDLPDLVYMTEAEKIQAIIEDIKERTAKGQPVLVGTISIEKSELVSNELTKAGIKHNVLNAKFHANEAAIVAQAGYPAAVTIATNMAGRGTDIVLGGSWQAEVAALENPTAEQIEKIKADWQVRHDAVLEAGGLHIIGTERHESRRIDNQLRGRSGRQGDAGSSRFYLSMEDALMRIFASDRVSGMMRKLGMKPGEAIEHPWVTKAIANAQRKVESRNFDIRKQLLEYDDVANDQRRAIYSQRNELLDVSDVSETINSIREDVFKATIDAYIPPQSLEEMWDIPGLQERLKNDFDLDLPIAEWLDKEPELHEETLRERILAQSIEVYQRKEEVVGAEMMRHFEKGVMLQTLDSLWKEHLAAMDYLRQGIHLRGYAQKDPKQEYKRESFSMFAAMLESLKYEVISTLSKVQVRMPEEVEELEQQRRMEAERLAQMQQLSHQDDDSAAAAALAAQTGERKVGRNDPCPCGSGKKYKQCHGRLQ

Row | Compound | Percent Effect [1] [%] | Percent Effect [2] [%] | Percent Effect [3] [%] | Percent Effect (Trypanosoma cruzi) [%] | Percent Effect [4] [%] | Percent Effect [5] [%] | Percent Effect (Homo sapiens) [%] | Percent Effect [6] [%] | Percent Effect [7] [%] | Percent Effect [8] [%]
1 | Fc1ccc(-c2n[nH]cc2-c2ccnc(NCCN3CCCC3)n2)cc1 | -1.15 | 8 | -4.6 | -8.23 | -7.98 | 15.3 | 5.44 | -5.79 | 0 | -21.2
2 | O=C(c1ccccn1)N1CCN(c2ccc(-c3cccnc3)nn2)CC1 | -3.31 | 11.7 | 4.87 | 1.31 | 4.11 | 21.7 | 1.87 | 0.966 | 10 | -7.95
3 | O=S(=O)(CCCN1CCCC1Cn1cncn1)c1ccccc1 (stereo not given) | 1.87 | 26 | -0.0999 | 1.49 | -4.71 | 17.4 | 2.97 | 9.8 | 21.2 | -10.1
4 | COCc1nc(CNC2CCSCC2)no1 | -6.18 | 2.7 | 1.55 | 3.98 | 1.75 | 7.36 | -12.7 | 3.72 | 9.76 | -0.943
5 | O=C(NCCOc1ccc2c(c1)CCC2)N1CCS(=O)(=O)CC1 | -6.68 | 2.56 | -7.49 | -1.78 | -0.82 | 1.28 | 23.2 | -1.44 | -1.21 | -2.29
6 | CCCn1ccc(C(=O)N2CCOC(c3nc(-c4cccs4)no3)C2)n1 (stereo not given) | -2.75 | 6.67 | 6.13 | -1.18 | 0 | 4.76 | 1.83 | 5.29 | 17.5 | -17.3
7 | COc1cccc(-c2noc(C3CCN(Cc4cn(C)nc4C)C3)n2)c1 (stereo not given) | -3.83 | 14.7 | 3.58 | 5.72 | -1.33 | 14.1 | 31.6 | 6.35 | 20 | -24.7
8 | COCC1CN(Cc2ccsc2)Cc2nn(C)cc21 (stereo not given) | -4.97 | 6.49 | -3.38 | -7.11 | 2.83 | 20.9 | 13.5 | 3.68 | 0 | 2.62
9 | CC1COCCN1C(=O)c1cccc(OCc2cscn2)c1 (stereo not given) | -2.94 | 10.3 | -10.6 | 7.98 | -4.1 | 9.3 | -21.1 | 5.26 | 20.5 | -2.42
10 | Cc1nc(CN2CCN(Cc3nccn3C)CC2)no1 | -4.99 | 8 | -1.66 | 3.21 | -1.77 | 4.16 | 11.1 | 5.79 | 15.4 | -11.3
11 | Cc1ccc(C(CNC(=O)NCc2cc[nH]n2)N2CCOCC2)o1 (stereo not given) | -3.05 | 12.8 | -4.81 | -4.04 | 0.82 | 14.1 | 24.3 | 2.39 | 10.8 | -3.31
12 | Cc1ccsc1C(=O)N1Cc2ccccc2C2(CCN(C)CC2)C1 | -4.41 | -1.3 | -5.71 | -5.55 | -2.02 | 5.56 | -24.7 | 1.58 | 2.56 | -2.8
13 | CCn1cc(NC(=O)CCc2ccc3c(c2)OCCCO3)cn1 | -5.48 | 15.6 | 6.08 | 4.85 | -6.35 | 2.28 | 0.692 | 6.86 | 23.5 | -12.8
14 | Cc1ccccc1S(=O)(=O)N1CCCCC1c1ccn[nH]1 (stereo not given) | 1.53 | 9.33 | -8.62 | -7.5 | 0.443 | 13.3 | 19.3 | 0 | 7.5 | -21.7
15 | CN1CCOC(CNC(=O)CCCOc2ccccc2F)C1 (stereo not given) | -2.16 | 12.8 | 3.45 | 1.6 | 2.87 | 18.5 | 18.2 | 10.1 | 22.9 | -4.86
16 | C1CC(CN2CCOCC3(CCN(C4CCOCC4)C3)C2)CCO1 (stereo not given) | -5.96 | 9.09 | -7.57 | 6.13 | -6.88 | 13.7 | 3.41 | 6.84 | 10.3 | 0.2
17 | Cc1ccc(N2CCCN(C(=O)c3c(C)oc(C)c3C)CC2)nn1 | -6.08 | 18.7 | 5.84 | 2.61 | -0.887 | 9.92 | 4.96 | 4.74 | 15.4 | -6.9
18 | Cc1cnc(C(=O)N2C[C@@H]3CN(CC4CCCC4)CCO[C@@H]3C2)cn1 | -3.12 | 11.7 | 4.74 | 0.682 | -3.24 | 9.97 | 11 | 5.79 | 10.3 | -2.15
19 | CCC(NC(=O)CC(F)(F)F)c1ccccc1OCC(=O)N1CCCC1 (stereo not given) | -0.84 | 15.4 | -4.51 | -0.845 | 0 | 13.4 | -7.93 | 7.18 | 20.5 | -2.48
